Laboratory results as given in PubChem BioAssay (NCI).
The panel holds about 79,000 compounds, 15% with a hit somewhere; the sample as a whole holds those more often. The source made the active and inactive calls. Cut-off read from the data, not from the text of the source: active = growth inhibition above about 70%; inactive = the rest.

Experiments:
[1] = NCI Yeast Anticancer Drug Screen. Data for the rad52 strain (AID 147);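 note: 0% = growth of vehicle-treated control cultures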; details: S. cerevisiae rad52 mutant growth inhibition, hits give high values
Outline: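 DNA repair-defective yeast; compound exposure; growth scored against vehicle controls.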

[2] = NCI Yeast Anticancer Drug Screen. Data for the wt1 strain (AID 149);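 note: 0% = growth of vehicle-treated wt1 cultures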; details: S. cerevisiae wt1 strain (SPY 50644) growth inhibition, hits give high values
Outline: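 Vehicle-normalised growth inhibition; strain wt1; compound exposure.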

[3] = NCI Yeast Anticancer Drug Screen. Data for the rad50EPP+ strain (AID 151);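 note: 0% = growth of vehicle-treated control cultures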; details: S. cerevisiae rad50 mutant strain, hits give high values
Outline: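 rad50EPP+ yeast treated with test compounds. Readout: growth vs vehicle control.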

[4] = NCI Yeast Anticancer Drug Screen. Data for the mgt1 strain (AID 153); details: S. cerevisiae mgt1 mutant growth inhibition, hits give high values
Outline: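 Growth inhibition relative to vehicle controls was scored for the mgt1 yeast strain after compound exposure.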

[5] = NCI Yeast Anticancer Drug Screen. Data for the rad50 strain (AID 155);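 note: 0% = growth of vehicle-only cultures of the same strain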; details: S. cerevisiae rad50 strain growth inhibition, hits give high values
Outline: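 A DNA repair-deficient yeast mutant serves as the test organism; compound-induced growth inhibition is calculated against vehicle-treated cells.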

[6] = NCI Yeast Anticancer Drug Screen. Data for the mec2-1 strain (AID 157); details: S. cerevisiae mec2-1 strain, hits give high values
Outline: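 Growth inhibition is read against vehicle-treated controls after compound exposure of the mec2-1 yeast strain, which is defective in DNA damage repair or cell cycle control.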

[7] = NCI Yeast Anticancer Drug Screen. Data for the rad14 strain (AID 159);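 note: 0% = growth of vehicle-treated control cultures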; details: S. cerevisiae rad14 strain growth inhibition, hits give high values
Outline: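 Vehicle-treated cultures served as the baseline for growth inhibition of a DNA repair-mutant yeast strain exposed to each compound.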

[8] = NCI Yeast Anticancer Drug Screen. Data for the sgs1 mgt1 strain (AID 161);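 note: 0% = growth of cultures given vehicle only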; details: S. cerevisiae sgs1 mgt1 strain, hits give high values
Outline: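 Growth of a repair-deficient yeast mutant was monitored after compound treatment and expressed as inhibition relative to vehicle-treated cultures.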

[9] = NCI Yeast Anticancer Drug Screen. Data for the CLN2oe strain (AID 163);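 note: 0% = growth of vehicle-only control cultures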; details: S. cerevisiae CLN2oe strain, hits give high values
Outline: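 Compound-treated yeast; growth vs vehicle ctrl = % inhibition. Genetically altered strain (cell-cycle control).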

[10] = NCI Yeast Anticancer Drug Screen. Data for the cln2 rad14 strain (AID 165);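 note: 0% = growth equal to vehicle treated cultures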; details: S. cerevisiae cln2 rad14 strain, hits give high values
Outline: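 Growth inhibition, relative to vehicle-treated controls, is the read-out. The test organism is a yeast strain with defined genetic alterations, cln2 rad14.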

[11] = NCI Yeast Anticancer Drug Screen. Data for the bub3 strain (AID 167); details: S. cerevisiae bub3 mutant strain, hits give high values
Outline: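 Inhibition values come from growth of compound-treated mutant yeast normalised to vehicle-treated controls.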

[12] = NCI Yeast Anticancer Drug Screen. Data for the wt2 strain (AID 169);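 note: 0% = growth of vehicle-treated yeast cultures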; details: S. cerevisiae wt2 strain growth inhibition, hits give high values
Outline: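 Compound exposure of yeast; growth compared with vehicle controls; inhibition reported.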

[13] = NCI Yeast Anticancer Drug Screen. Data for the mlh1 strain (AID 171);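 note: 0% = growth of vehicle-treated control cultures of the same strain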; details: S. cerevisiae mlh1 strain growth inhibition, hits give high values
Outline: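 Compounds are applied to a genetically altered yeast strain, and its growth is compared with that of vehicle-treated cultures to give percent inhibition.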

[14] = NCI Yeast Anticancer Drug Screen. Data for the sgs1 strain (AID 173);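 note: 0% = growth of vehicle-only control cultures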; details: S. cerevisiae sgs1 mutant, hits give high values
Outline: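 Compounds applied to genetically altered yeast; growth compared with vehicle-treated cultures to give % inhibition.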

[15] = NCI Yeast Anticancer Drug Screen. Data for the mlh1 rad18 strain (AID 175); details: S. cerevisiae mlh1 rad18 strain growth inhibition, hits give high values
Outline: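 Cells of a genetically altered yeast strain, deficient in DNA damage repair, were treated with compound. Their growth was then compared with that of vehicle-treated cultures to give inhibition.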

[16] = NCI Yeast Anticancer Drug Screen. Data for the rad18 strain (AID 177); details: S. cerevisiae rad18 mutant growth inhibition, hits give high values
Outline: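 Compounds are applied to a repair-deficient yeast strain, and growth is compared with that of vehicle-treated cultures to give percent inhibition.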

[17] = at 5.0 µM (retest, dose inferred, filed as 0.5)
[18] = at 50.0 µM (retest, dose inferred, filed as 5.0)

Measured: growth inhibition

COC(=O)CCNc1c2ccccc2nc2cccc([N+](=O)[O-])c12
inactive: [3]; at 1.2 µM 18% | [3]; at 3.7 µM 49% | [4]; at 1.2 µM 61% | [9]; at 1.2 µM 7% | [9]; at 3.7 µM 50% | [11]; at 1.2 µM -13% | [11]; at 3.7 µM 11% | [11]; [17] 10% | [11]; at 11.0 µM 66% | [12]; at 1.2 µM 5% | [12]; at 3.7 µM 27%
active: [1]; at 1.2 µM 97% | [1]; at 3.7 µM 97% | [1]; at 11.0 µM 97% | [1]; at 33.0 µM 98% | [1]; at 100.0 µM 98% | [2]; at 1.2 µM 79% | [2]; at 3.7 µM 87% | [2]; at 11.0 µM 96% | [2]; at 33.0 µM 97% | [2]; at 100.0 µM 97% | [3]; at 11.0 µM 80% | [3]; at 33.0 µM 93% | [3]; at 100.0 µM 97% | [4]; at 3.7 µM 74% | [4]; at 11.0 µM 87% | [4]; at 33.0 µM 97% | [4]; at 100.0 µM 97% | [5]; at 1.2 µM 95% | [5]; at 3.7 µM 95% | [5]; [17] 95% | [5]; at 11.0 µM 96% | [5]; at 33.0 µM 97% | [5]; [18] 98% | [5]; at 50.0 µM 86% | [5]; at 100.0 µM 97% | [6]; at 1.2 µM 97% | [6]; at 3.7 µM 97% | [6]; [17] 90% | [6]; at 11.0 µM 98% | [6]; at 33.0 µM 98% | [6]; [18] 99% | [6]; at 50.0 µM 91.3% | [6]; at 100.0 µM 98% | [7]; at 1.2 µM 99% | [7]; at 3.7 µM 99% | [7]; at 11.0 µM 99% | [7]; at 33.0 µM 99% | [7]; at 100.0 µM 99% | [8]; [17] 94% | [8]; [18] 98% | [8]; at 50.0 µM 81.2% | [9]; at 11.0 µM 89% | [9]; at 33.0 µM 96% | [9]; at 100.0 µM 98% | [10]; [17] 99% | [10]; [18] 99% | [10]; at 50.0 µM 89.4% | [11]; at 33.0 µM 96% | [11]; [18] 99% | [11]; at 50.0 µM 84% | [11]; at 100.0 µM 99% | [12]; at 11.0 µM 85% | [12]; at 33.0 µM 97% | [12]; at 100.0 µM 99% | [13]; at 1.2 µM 84% | [13]; at 3.7 µM 91% | [13]; at 11.0 µM 95% | [13]; at 33.0 µM 96% | [13]; at 100.0 µM 97% | [14]; at 1.2 µM 97% | [14]; at 3.7 µM 96% | [14]; at 11.0 µM 98% | [14]; at 33.0 µM 98% | [14]; at 100.0 µM 98% | [15]; [17] 96% | [15]; [18] 99% | [15]; at 50.0 µM 81.1% | [16]; at 1.2 µM 97% | [16]; at 3.7 µM 97% | [16]; at 11.0 µM 95% | [16]; at 33.0 µM 97% | [16]; at 100.0 µM 97%
